Experimental data from PubChem BioAssay AID2314 (National Center for Advancing Translational Sciences (NCATS), 2010).
Hit rate of the full screen: of about 300,000 compounds, about 37,000 (12%) were called active. The sample as a whole holds a higher share of actives than the screen did. Values without a mark were called inactive. Cut-off read from the data, not from the text of the source: active = max response mostly above about 13% (no sharp cut-off); inactive = mostly below about 14%.

test: Cycloheximide Counterscreen for Small Molecule Inhibitors of Shiga Toxin; conditions: cell reporter, cycloheximide protein synthesis inhibition counterscreen; stronger effect = higher value; note: read at 38.3 µM for the half of the compounds with a filed dose; 0% is about no effect

SMILES | max response
N/C(=N\S(=O)(=O)c1cc(C(F)(F)F)cc(C(F)(F)F)c1)c1cccs1 | 0.609%
O=C(COc1ccc2ccccc2c1)N1CCN(C(=O)c2cccs2)CC1 | -3.04%
CCOC(=O)/C(C#N)=C/c1ccc(OCC(=O)Nc2ccccc2)c(OC)c1 | 22.6% (active)
O=C(Nc1ccccc1N1CCCC1)c1ccc2ccccc2c1 | 18.5%
CCCc1nnc(NC(=O)c2cc(OC)cc(OC)c2)s1 | 8.3%
CN1C(=O)[C@H]2[C@@H](C3CC3)N3C(=O)CN(Cc4ccccc4)C(=O)[C@@]3(C)[C@H]2C1=O | -0.826%
O=C(Nc1cccnc1Cl)c1cc(-c2ccccc2O)on1 | 17%
Cc1ccc(-c2nc(COC(=O)c3c(C)noc3C)cs2)cc1 | 73.1% (active)
O=C(NCCCn1ccnc1)c1cc2c(s1)CCCC2 | -2.62%
CCOc1ccccc1NC(=S)N1CCN(c2cccc(C)c2C)CC1 | -1.77%
CC(C)CN(Cc1c(O)ccc2c(=O)c(-c3ccccc3)coc12)CC(C)C | 8.57%
COc1ccc(C(C)NC(=S)NC2CCCCC2)cc1OC (stereo unspecified) | -2.46%
CCOC(=O)C(=CNc1cccc(C)n1)C(=O)OCC | 11.4%
COc1ccc(C(=O)NC2CC2)cc1OC1CCN(Cc2cnn(C)c2)CC1 | -0.356%
C=CCN1C(=O)C(O)(CC(=O)c2ccccn2)c2ccccc21 (stereo unspecified) | -4.4%
CCc1ccc2c(c1)C(c1ccc([N+](=O)[O-])cc1)=NNC(c1ccccc1)=N2 | 33.3% (active)
COc1cc2c(cc1OC)C(C(=O)NCc1ccco1)C1c3ccccc3CCN1C2=O (stereo unspecified) | -2.13%
CCn1nc(C)cc1C(=O)N1CCCC(C(=O)c2cccc(OC)c2)C1 (stereo unspecified) | 2.78%
Cn1c(CN2CCOCC2)nc2cc(NC(=O)c3ccc(Cl)cc3)ccc21 | 32.5% (active)
COC(=O)CCc1sc(Nc2ccc(Br)cc2)nc1-c1ccc(OC)cc1 | 11.1%
Cc1cccc(N2C(=O)NC(=O)/C(=C\c3cnn(-c4ccccc4)c3)C2=O)c1 | 25.1% (active)
COc1ccc(-c2cc(C3CCN(c4ncccc4[N+](=O)[O-])CC3)[nH]n2)cc1 | -2.37%
COc1cc(OC)c(C(=O)Nc2ccc(N(C)C)cc2)cc1OC | 40.8% (active)
CCc1cc2c(NC(Cc3ccccc3)C(=O)O)ncnc2s1 (stereo unspecified) | 1.45%

SMILES | max response
COc1cccc(Nc2ncccc2C(=O)O)c1 | 48% (active)
Cc1ccc(Nc2ncnc3c2cnn3C)c(C)c1 | 1.06%
O=c1onc(-c2c(F)cccc2F)n1-c1ccccc1Cl | -4.66%
Cn1c(C(=O)OC(C(=O)NC2CCCCC2)c2ccccn2)cc2sccc21 (stereo unspecified) | -2.24%
S=C(Nc1ccc(Br)cc1Cl)N1CCC2(CC1)OCCO2 | 20.3% (active)
O=C(NC(Nc1nc2ccc([N+](=O)[O-])cc2s1)(C(F)(F)F)C(F)(F)F)c1ccccc1 | 0.792%
CCCS(=O)(=O)N1CCC(CCOc2ccccc2)(C(=O)OCC)CC1 | -1.66%
O=C(NC1CCCC1)c1ccc(Br)s1 | 19.5% (active)
CCOC(=O)C1=C(C)OC(N)=C(C#N)C1c1cncc(-c2ccc(F)cc2)c1 (stereo unspecified) | -4.52%
O=C1NC(c2ccccc2)Oc2ccccc21 (stereo unspecified) | -1.34%
CCn1c(=O)c(=O)[nH]c2c(=O)oc3ccc(S(=O)(=O)Nc4ccc(OC)cc4)cc3c21 | -4.34%
COc1ccc(-c2oc3ncnc(NCCCO)c3c2-c2ccc(OC)cc2)cc1 | -2.49%
Cc1ccnc(N2C(=O)c3ccccc3C2Nc2ccc3c(c2)OCCO3)c1 (stereo unspecified) | 42.1% (active)
CCc1nnc(NC(=O)Cc2cccs2)s1 | 1.7%
CCc1ccc(S(=O)(=O)Nc2cc3c(cc2N2CCCCC2)n(C)c(=O)c(=O)n3C)cc1 | 3.05%
COc1ccc(C(=O)N2CCCN(C)CC2)c(OC)c1 | -2.16%
COc1cccc(CNC(=O)c2cccnc2Sc2ccc(Cl)cc2)c1 | 0.861%
CCC(C)Sc1nc2c(cnn2-c2ccc(F)cc2)c(=O)[nH]1 (stereo unspecified) | 3.85%
O=C(NCCCN1CCOCC1)c1cc(-c2cccc(O)c2)on1 | 2.22%
O=C(c1cccc(Cl)c1)N1CCN(Cc2ccccc2)CC1 | 1.6%
O=C(CCN1C(=O)c2ccccc2C1=O)NCCN1CCOCC1 | -0.442%
O=C(Nc1ccccc1Cl)Nn1cnnc1 | 6.34%
CSCCC(NC(=O)c1ccc(Cl)cc1Cl)C(=O)NNC(=O)c1csc(N2CCOCC2)n1 (stereo unspecified) | 0.959%
CCc1ccc(C(=O)NC(=S)Nc2ccccc2N2CCOCC2)cc1 | 12.1%

SMILES | max response
Cc1nc2cc(NC(=O)Nc3cccc(F)c3)ccc2n1C | 23% (active)
Oc1ccc(-c2c(-c3ccccc3)nn3c(C(F)(F)F)cc(C(F)(F)F)nc23)cc1 | -7.49%
CCNS(=O)(=O)c1ccc(NC(=O)c2cncc(Br)c2)cc1 | -2.2%
Cc1cccc(NC(=S)Nc2ccc(Cl)c(Cl)c2)c1 | -1.87%
COc1ccc(N2CCN(C(=O)CSc3nc4cc(OC)c(OC)cc4cc3C#N)CC2)cc1 | 2.1%
CCC(C(=O)NCc1cccnc1)n1nc(C)c2sc3ccccc3c2c1=O (stereo unspecified) | -10.2%
CS(=O)(=O)n1nc(-c2ccccc2)nc1NCc1ccco1 | 13.9%
CC(=O)c1sc2nc(SCC(=O)N3CCCCC3)[nH]c(=O)c2c1C | -3.21%
O=C(NCC1CCCO1)c1cc2c([nH]c3ccccc32)c(-c2ccc(F)cc2)n1 (stereo unspecified) | -1.44%
Cc1cc(-c2csc(N)n2)c(C)n1Cc1ccccc1 | 22.9% (active)
O=C(CCl)N(Cc1cccc([N+](=O)[O-])c1)c1cccc(Cl)c1 | -0.93%
COc1cccc(/C=N/NC(=O)c2cccc([N+](=O)[O-])c2)c1OS(=O)(=O)c1ccc(C)cc1 | 1.94%
COCCNC(=O)c1ccc(N2CCC3(CC2)OCCO3)c([N+](=O)[O-])c1 | -2.09%
Cc1ccc(C)c(-n2nnnc2SCC(=O)c2c(N)n(C)c(=O)n(C)c2=O)c1 | -2.92%
CC(O)C(NS(=O)(=O)c1ccc(Cl)cc1)C(=O)OCc1cc([N+](=O)[O-])cc2c1OCOC2 (stereo unspecified) | -0.904%
COC(=O)c1cc(N2CCNCC2)nc2ccccc12 | -0.723%
Cc1ccc(NC(=O)NC(=O)N(C2CCCCC2)S(=O)(=O)c2ccccc2)cc1 | 40.9% (active)
COc1cccc(-c2nc3ccc(N4CCN(C)CC4)cc3[nH]2)c1 | -9.87%
COc1ccc2c(c1)CCc1cn3ncc(C#N)c3nc1-2 | -3.03%
Cc1cccc(N(C(=O)c2csnn2)C(C(=O)NCc2ccccc2)c2ccncc2)c1 (stereo unspecified) | -3.2%
O=C(NC1=NCCS1)c1ccc(Cl)s1 | 66.8% (active)
O=C(CN1C2=NCCN2c2ccccc21)c1cccs1 | 4.8%
CCC1C=C(c2ccccc2)C=CN=C1N(CC)CC (stereo unspecified) | -0.252%
COc1ccccc1N1CCN(S(=O)(=O)c2ccc(Cl)cc2)CC1 | -4.44%

SMILES | max response
CC(=O)NCC(=O)NC1CCCc2c1cnn2-c1ccccc1F (stereo unspecified) | 5.35%
Cc1ccc(NN=Nc2nc3c([nH]2)c(=O)n(C)c(=O)n3C)cc1 | 11.7%
Cc1cc(NS(=O)(=O)c2ccc(NC(=O)C(C)Oc3cccc(C)c3C)cc2)nc(C)n1 (stereo unspecified) | -0.471%
CCCOc1ccc(Cc2c(O)nc(SC)[nH]c2=O)cc1C | 1.31%
Cc1cc2c(c(=O)n1C)C(C(C)C)C(C#N)=C(N)O2 (stereo unspecified) | -2.6%
COc1cccc(NC(=O)CCNS(=O)(=O)c2ccc3c(c2)oc(=O)n3C)c1 | 0.768%
CN(Cc1ccccc1)C(=O)c1ccc(COc2ccccc2)cc1 | 7.81%
Cc1cccc(N2CCN(S(=O)(=O)c3ccc4[nH]c(=O)c(=O)[nH]c4c3)CC2C)c1 (stereo unspecified) | -2.14%
COc1ccc(C2NC(=S)NC3=C2CCc2ccccc23)cc1OC (stereo unspecified) | 6.79%
Clc1cccc(-c2nc3nc4ccccc4nc3n2Cc2ccco2)c1 | 31.5% (active)
COc1cc(C)c(C)cc1S(=O)(=O)N1CCCc2ccccc21 | 17.6% (active)
[2H]C(CCOS(N)(=O)=O)c1ccccc1 (stereo unspecified) | -0.0595%
COc1ccc(OCCCCN2CCC(C)CC2)cc1 | -5.4%
CSc1ccc(/C=N/N2CCN(Cc3ccccc3Cl)CC2)cc1 | 16.6% (active)
COc1ccc(C(=O)/C=C/c2ccc(-c3ccccc3)cc2)cc1CSCC(=O)O | 16.5%
Cc1nonc1C1CCCN1Cc1nc(-c2ccc(F)cc2F)oc1C (stereo unspecified) | 6.22%
Cc1cc(C)cc(NC(=S)NCCc2c[nH]c3ccccc23)c1 | -3.82%
Brc1ccccc1C1N=C(c2ccccc2)NO1 (stereo unspecified) | 46.9% (active)
COc1ccc(CCN2C(=O)C(C)=C(C)C2=O)cc1OC | 1.83%
CN(Cc1ccco1)S(=O)(=O)c1nnc(NC(=O)c2ccccc2)s1 | 26%
N/C(=N\OC(=O)CCc1ccccc1)c1ccc(Cl)cc1 | 24.7% (active)
Cc1ccc(NC(=O)/C(=C/c2ccc([N+](=O)[O-])cc2)NC(=O)c2ccccc2)cc1 | -3.41%
COc1cc2c(cc1OC)/C(=C/C(=O)c1ccc(NC(C)=O)cc1)NCC2 | -5.05%
CCOC(=O)CSc1nc(N2CCOCC2)c2c(c1C#N)CC(C(C)C)OC2 (stereo unspecified) | -2.94%
